High-throughput results: PubChem BioAssay, several laboratories
Hits are enriched below; roughly 3.8% of the tested compounds scored in any of these assays.
FGF22 binding: binders of human FGF22 protein, primary screen, FGF22 synaptogenesis inhibitor project, biophysical, thermal shift, single point. hit rate 1.5% among 340,000. AID 651658, 2012. recombinant FGF22 thermal shift, SYPRO orange fluorescence; percent of sucrose octasulfate shift, DMSO zero. Fibroblast growth factor 22 (Homo sapiens), Q9HCT0. activity (Tm shift, normalised), % at 9.99 µM;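 active = mean Tm shift, scaled 0 neutral to 100 positive control, at about 1.3% or above, every replicate too, limit read from the data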
Target sequence (Q9HCT0 whole entry, looked up): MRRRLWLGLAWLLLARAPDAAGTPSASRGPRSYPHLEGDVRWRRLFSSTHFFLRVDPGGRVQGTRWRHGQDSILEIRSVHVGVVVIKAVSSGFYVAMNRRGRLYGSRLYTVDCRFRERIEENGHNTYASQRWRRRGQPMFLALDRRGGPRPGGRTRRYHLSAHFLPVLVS
ADAM17 inh: ADAM17 inhibitors, primary screen, biochemical, QFRET; inhibition, % at 6.95 µM; hit rate 0.83% among 370,000; Disintegrin and metalloproteinase domain-containing protein 17 (Homo sapiens), P78536; recombinant ADAM17, EDANS/DABCYL FRET peptide cleavage;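 active = inhibition above the mean of compounds lying between control limits plus 3 SD, set per campaign, cut at about 8.5% in these data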;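 also: 0% = DMSO-only wells as the low control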
ADAM10 inh: human ADAM10 inhibitors, primary screen, biochemical, QFRET, HTS; Disintegrin and metalloproteinase domain-containing protein 10 (Homo sapiens), O14672; recombinant ADAM10, EDANS/DABCYL FRET peptide cleavage, 3 h; inhibition, % at 7 µM; hit rate 0.62% among 370,000;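 active = inhibition above a per-campaign cutoff equal to the mean of compounds falling between control-based bounds plus 3 SD, cut at about 20% in these data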;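 also: 0% = DMSO wells while the 100% control is not disclosed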
proKLK7 act: proKLK7 zymogen activators, primary screen, biochemical, fluorescence intensity; Kallikrein-7 (Homo sapiens), P49862; purified proKLK7, EDANS-DABCYL substrate fluorescence; 100% is mature enzyme control, 0% vehicle; activation, % at 7 µM; hit rate 0.9% among 370,000; AID 652039, 2013;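 active = activation above the mean of all tested compounds plus 3 SD, computed per campaign excluding outliers beyond control limits, cut at about 13% in these data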
Target sequence (P49862 whole entry, looked up): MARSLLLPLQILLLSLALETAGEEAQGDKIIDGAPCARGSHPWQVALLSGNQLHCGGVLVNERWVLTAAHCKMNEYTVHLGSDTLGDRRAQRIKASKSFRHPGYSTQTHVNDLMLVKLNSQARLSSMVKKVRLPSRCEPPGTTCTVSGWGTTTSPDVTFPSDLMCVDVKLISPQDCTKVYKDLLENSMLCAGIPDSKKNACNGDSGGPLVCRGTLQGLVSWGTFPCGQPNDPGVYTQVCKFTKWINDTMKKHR
Ecoli rRNA inh: reduced GFP signal of wild-type E. coli, primary screen, bacterial rRNA inhibitor project, GFP/RFP fluorescence, OD600, single point. E. coli WT GFP vs humanized-ribosome RFP mutants, 24 h; active compounds read low; DMSO median 0, no signal -100. hit rate 1.6% among 350,000. GFP signal change (wild-type ribosome), % (no concentration beside the values). AID 720706, 2013;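 active = significant combined selectivity score with lowered wild-type GFP, culture density cut under 30%, mutant RFP and density less affected; inactive = any of these conditions unmet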
* marks the source's active call; other numbers are inactive results; i = inactive; / = not tested or not shown.

SMILES	FGF22 binding	ADAM17 inh	ADAM10 inh	proKLK7 act	Ecoli rRNA inh
CCn1c(SCC(=O)N2CCCC2)nc2ccccc21	44*	-2	-6	0	14
CCN(c1ccccc1)S(=O)(=O)c1ccc(Cl)c(C(=O)OCC(=O)NC(=O)C(C)C)c1	43*	3	5	0	-7
O=C(N/N=C/c1cccnc1)c1cc(-c2cccs2)nc2ccccc12	/	-296	i	9	/
C/C(=N/NC(=O)C(O)(c1ccccc1)c1ccccc1)c1ccc([N+](=O)[O-])o1	0	2	-2	-1	-35*
Clc1ccc(CSc2nnc(-c3ccc4c(c3)OCO4)o2)cc1	/	-3	8	1	/
CC(C)(C)NC(=S)N/N=C/c1cc(Br)c(O)c(Br)c1	0	-88	-238	1	-40*
CCOc1cccc2sc(N(CCCN(C)C)C(=O)c3ccc(S(=O)(=O)N(C)Cc4ccccc4)cc3)nc12	0	-3	-7	4	-39*
C[C@@H]1CN([C@@H](C)CO)C(=O)c2cc(NC(=O)Nc3ccccc3)ccc2O[C@@H](C)CCCCO[C@H]1CN(C)Cc1ccncc1	0	/	/	/	-1
COCCNC(=S)N(Cc1cc2cc(C)ccc2n2nnnc12)C1CCCC1	43*	5	2	0	6
CCOc1cc(NC(=O)Nc2ccc(F)cc2)c(OCC)cc1NC(=O)CC	0	0	2	0	-38*
O=C(c1ccccc1F)N1CC[C@@H]2[C@H]1c1cc(C#Cc3ccccc3F)ccc1N[C@@H]2CO	0	/	/	/	-6
CCN(Cc1ccccc1)C(=S)NC(=O)c1ccccc1Br	0	-4	1	0	-43
N#Cc1ccc(OCC(=O)N2CCN(S(=O)(=O)c3ccc(Cl)s3)CC2)cc1	0	-2	-8	0	-20*
Cc1ccc(C(=O)Nc2nc(=O)n(C(=O)c3ccccc3C)s2)cc1	/	1	-1	0	/
C[C@H](CO)N1C[C@H](C)[C@H](CN(C)S(=O)(=O)c2cn(C)cn2)OCCCC[C@H](C)Oc2ccc(NC(=O)Nc3ccc(F)cc3)cc2C1=O	/	/	/	/	-3
CN1C(=O)c2cc(NC(=O)NC3CCCC3)ccc2OC[C@@H]2O[C@H](CC(=O)NCC3CC3)CC[C@@H]21	0	/	/	/	3
COCCCNC(=S)N1CCN(Cc2ccc3c(c2)OCO3)CC1	44*	6	5	0	8
Cc1ccc(-c2ccc3c(c2)O[C@@H](CN(C)C(=O)Nc2ccccc2)[C@@H](C)CN([C@@H](C)CO)S3(=O)=O)cc1	1.5*	/	/	/	0
CCOc1ccccc1/C=C/C(=O)c1ccc(Cl)cc1	0	0	6	-5	-27*
CC(NC(=O)COC(=O)c1cc(Cl)nc(Cl)c1)c1ccccc1 (centres undefined)	43*	-2	12	0	14
CCN(c1ccccc1)S(=O)(=O)c1ccc(OC)c(NC(=O)c2ccccc2OC)c1	0	1	3	0	2
CC(C)NC(=O)Nc1ccc2c(c1)C(=O)N([C@@H](C)CO)C[C@@H](C)[C@@H](CN(C)S(=O)(=O)c1ccccc1)OCCCC[C@@H](C)O2	1	/	/	/	-5
C[C@@H]1CN([C@H](C)CO)C(=O)Cc2cc(NC(=O)Cc3cn(C)c4ccccc34)ccc2O[C@H]1CN(C)Cc1ccc(C(F)(F)F)cc1	0	/	/	/	-9
FC(F)(F)Oc1ccc(Cn2ccc3ccc(-c4ccc5ccn(Cc6ccc(OC(F)(F)F)cc6)c5c4)cc32)cc1	/	-13	-24	-2	/
CC(=O)c1ccc(N2CCN(Cc3nc(Cc4ccccc4)no3)CC2)cc1	0	-10	-17	0	-12
SMILES	FGF22 binding	ADAM17 inh	ADAM10 inh	proKLK7 act	Ecoli rRNA inh
CCCCC(=O)Nc1ccc(C(=O)NCCc2ccc(S(N)(=O)=O)cc2)cc1	43*	0	0	0	19
Clc1cccc(Cc2c(-c3ccco3)nc3ccc(Br)cn23)c1	0	2	5	-1	9
O=C1C(=O)c2c(C(=O)c3ccccc3)coc2-c2ccccc21	-1	0	2	-1	-44*
CCCN1[C@@H]2c3ccc(-c4ccc(OC)cc4)c(=O)n3C[C@H]1[C@H](CO)[C@H]2C(=O)NCC	/	/	/	/	0
O=C(c1cccs1)C1CCCN(Cc2nc(Cc3ccccc3F)no2)C1 (centres undefined)	43*	1	-1	1	-3
O=C(N/N=C/c1c[nH]c2ccccc12)C1CC1(c1ccccc1)c1ccccc1 (centres undefined)	/	3	4	-1	/
N#CCC(=O)N/N=C/c1ccc(OCc2ccccc2)cc1	43*	0	2	-1	5
COc1ccccc1/C=C1\SC(=S)N(CCC(=O)N2CCN(C)CC2)C1=O	0	-1	-11	0	-19*
CO[C@@H]1CN(C)C(=O)c2ccc(NC(=O)C3CC3)cc2OC[C@@H](C)N(C(=O)CN2CCOCC2)C[C@H]1C	0	/	/	/	3
Oc1ccccc1-c1cc(-c2ccc3c(c2)OCCO3)n[nH]1	/	4	14	0	/
CN(C)C(=O)[C@H]1[C@H](CO)[C@H]2Cn3c(ccc(-c4cccnc4)c3=O)[C@H]2N1Cc1ccccc1F	0	/	/	/	-3
O=C(CSCc1ccccc1)NCc1ccc2c(c1)OCO2	/	2	9	0	/
CCOc1ccccc1Cn1c(=O)sc2ccccc21	43*	2	3	0	-50
CN1[C@@H]2c3ccc(-c4cccc(F)c4)c(=O)n3C[C@H]1[C@H](CO)[C@H]2C(=O)N1CCCCC1	0	/	/	/	0
CC1(C(=O)NS(=O)(=O)c2ccc(F)cc2F)CCN1C(=O)C1(c2ccc(Cl)cc2)CCC1 (centres undefined)	0	-1	-4	0	-12
N#Cc1cccc(NC(=O)c2ccccc2C(=O)O)c1	/	-2	7	1	/
Cn1c(SCC(=O)c2ccccc2)nnc1-c1ccccn1	0	0	1	0	0
CN(C)CCCN1c2ccccc2Sc2ccccc21	0	2	1	0	/
CC(=O)c1cc2c(cc1NC(=O)CN1CCCCCCC1)OCO2	/	-7	-20	1	/
CCOc1ccc2c(c1)[N+](C)(C)C(C)(C)C=C2C	/	0	-8	0	-1
Cc1cccc(N(CC(=O)Nc2ccccc2F)S(C)(=O)=O)c1	/	0	-11	0	/
Cc1nnc(SCc2cc([N+](=O)[O-])cc3c2OCOC3)n(N)c1=O	43*	4	6	-1	11
